Beta apoptosis – beta cell apoptosis inhibition; protection from apoptosis, % (concentration not given with the values); actives 0.8% (n = 300,000); INS-1E cytokine-induced death, ATP luminescence, 48 h; percent of positive-control rescue, neutral wells zero;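 active = Every replicate reaches about 75%, or at least half do and their mean reaches it too, limit read from the data; inconclusive = At least half of replicates reach the limit but their mean does not; inactive = Under half of replicates reach the limit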;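 also: 0% = cytokine-treated negative control wells and 100% = positive control rescue; higher means more ATP so stronger rescue from cytokine killing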
MPTP inh – permeability transition pore inhibition; isolated mouse mitochondria, Ca2+ swelling absorbance, 30 min; inhibition, % at 10 µM; actives 1.4% (n = 360,000);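 active = inhibition of 50% or more, scaled per plate between neutral and stimulator controls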;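 also: 0% = DMSO wells given calcium and 100% = 1 mM EGTA wells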
SKKanGAS inh – blocks kanamycin growth of S. pyogenes SKKanGAS strain | actives 1.3% (n = 300,000) | BacTiter-Glo, 6 h | AID 1662 | inhibition, % at 7.5 µM;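 active = mean replicate score, as percent of positive control median, at least 50; inconclusive = mean below 50 but one replicate at or above 50; inactive = mean and every replicate below 50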;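 also: strain carries kanamycin resistance gene driven by streptokinase promoter and grows in 40 µg/ml kanamycin; loss of luminescence reflects streptokinase promoter inhibition or plain growth inhibition; 0% = median of DMSO wells and 100% = positive control at its reference dose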
CSC inhib – cancer stem cell inhibition. cancer stem cell-like cells viability, luminescence. inhibition, % at 7.5 µM. actives 1.1% (n = 300,000); in the data active = inhibition above about 75%; inconclusive = no clear call, values can overlap the other calls; tested in HMLE shEcad cells
Mdm2-MdmX inh – disrupts the human Mdm2-MdmX interaction | O15151+Q00987 | SaOS-2 split-luciferase Mdm2/MdmX complementation, luminescence | inhibition, % at 8 µM | actives 3% (n = 330,000) | AID 485346;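 active = inhibition of at least 50% at 8 µM in the primary screen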
Target sequence (O15151 whole entry, looked up): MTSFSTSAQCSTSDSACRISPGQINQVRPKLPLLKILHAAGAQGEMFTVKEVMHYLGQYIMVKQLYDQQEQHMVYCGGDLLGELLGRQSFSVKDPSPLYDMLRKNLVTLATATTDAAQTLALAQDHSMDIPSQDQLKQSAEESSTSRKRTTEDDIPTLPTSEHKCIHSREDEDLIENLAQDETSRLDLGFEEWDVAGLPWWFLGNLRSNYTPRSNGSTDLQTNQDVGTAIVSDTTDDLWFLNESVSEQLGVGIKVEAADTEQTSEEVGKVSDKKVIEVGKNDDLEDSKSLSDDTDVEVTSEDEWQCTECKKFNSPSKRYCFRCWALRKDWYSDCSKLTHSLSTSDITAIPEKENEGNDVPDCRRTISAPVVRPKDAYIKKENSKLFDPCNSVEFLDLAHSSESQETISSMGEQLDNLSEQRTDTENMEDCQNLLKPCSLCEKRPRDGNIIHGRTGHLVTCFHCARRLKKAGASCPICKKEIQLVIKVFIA
Target sequence (Q00987 whole entry, looked up): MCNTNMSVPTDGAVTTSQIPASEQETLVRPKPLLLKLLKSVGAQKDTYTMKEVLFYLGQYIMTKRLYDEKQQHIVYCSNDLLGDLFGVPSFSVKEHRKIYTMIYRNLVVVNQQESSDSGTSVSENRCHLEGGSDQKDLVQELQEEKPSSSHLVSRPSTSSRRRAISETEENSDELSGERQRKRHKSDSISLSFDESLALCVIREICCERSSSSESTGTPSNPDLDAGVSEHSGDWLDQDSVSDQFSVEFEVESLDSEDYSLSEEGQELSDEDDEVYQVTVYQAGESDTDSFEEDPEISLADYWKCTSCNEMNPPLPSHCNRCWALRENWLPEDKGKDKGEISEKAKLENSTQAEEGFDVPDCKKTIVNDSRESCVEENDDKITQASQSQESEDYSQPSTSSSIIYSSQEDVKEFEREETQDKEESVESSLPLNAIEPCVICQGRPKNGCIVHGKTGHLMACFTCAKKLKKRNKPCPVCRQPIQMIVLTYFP
GRIN3A LBD mod – modulators (binders) of human NR3A ligand-binding domain; NR3A LBD differential scanning fluorimetry, Tm shift; 0% = protein alone, 100% = glycine-bound protein; actives 2.5% (n = 340,000); Tm shift relative to glycine control, % at 25 µM; AID 1259313;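 active = melting temperature shift of at least 10% of the positive control shift, at one fixed dose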
Mdm2-MdmX conf – human Mdm2/MdmX binding inhibition, confirmed | luminescent assay | inhibition, % at 8 µM | actives 55% (n = 10,000) | AID 489028 | shares compounds with Mdm2-MdmX inh; in the data active = inhibition above about 40%
FLuc counter – counter-screen for Mdm2/MdmX inhibitors: full-length luciferase | shares compounds with Mdm2-MdmX inh | SaOS-2 full-length luciferase counterscreen, luminescence | actives 77% (n = 6,200) | inhibition, % at 8 µM;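 active = mean inhibition at 8 µM reaching about 37%, which flags the compound as non-specific, limit read from the data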;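 also: p53-null SaOS-2 cells with luciferase driven by a doxycycline-inducible promoter; compound on cells about two nights before reading with doxycycline added after day one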
* marks the source's active call; other numbers are inactive results; ? = inconclusive; nt = no result shown. An excerpt weighted towards active compounds, which were near 6.9% of everything screened.

SMILES	Beta apoptosis	MPTP inh	SKKanGAS inh	CSC inhib	Mdm2-MdmX inh	GRIN3A LBD mod	Mdm2-MdmX conf	FLuc counter
Cc1ccc(S(=O)(=O)CCC(=O)N(CCCN2CCOCC2)c2nc3ccccc3s2)cc1	nt	-2	0	9	64*	0	33	nt
Cc1[nH]n(-c2ccccc2)c(=O)c1/C=N/NC(=O)c1cccc([N+](=O)[O-])c1	-2	4	nt	5	52*	-2	44*	6
COc1cc(OC)cc(C(=O)N[C@H](C(=O)OCC(=O)NC(=O)c2cccn2C)C(C)C)c1	-3	0	8	9	24	-17	nt	nt
COC(=O)C[C@@H]1C=C[C@H](NS(=O)(=O)c2cccc(F)c2)[C@@H](CO)O1	nt	-1	nt	nt	nt	nt	nt	nt
CC(=O)c1ccc(S(=O)(=O)NCCC(=O)OCC(=O)N2CCCC2=O)cc1	4	2	-1	-15	4	nt	nt	nt
Cc1cccc(NC(=O)c2cc(-c3ccc(C)s3)nc3ccccc23)n1	9	1	-2	51	73*	-3	59*	83*
CCC(C)c1ccccc1NC(=O)COC(=O)C1=NN(c2ccccc2)C(=O)CC1 (stereo not given)	-8	2	nt	2	-2	3	nt	nt
CCOC(=O)c1c(NC(=O)COc2cccc3c2CCN(CC)C3=O)sc2c1CCC2	-3	8	8	-1	60*	0	19	nt
COc1ccc(-c2cc(C(=O)NC(C)c3ccccn3)c3ccccc3n2)cc1OC (stereo not given)	-7	-2	nt	-7	21	0	nt	nt
Cc1cc(C)c2oc(-c3ccc(C)c(NC(=S)NC(=O)c4cccs4)c3)nc2c1	-3	4	8	nt	77*	0	0	nt
O=c1c2ccccc2nc(COc2ccccc2)n1/N=C/c1ccc(O)c(O)c1	6	10	1	35	16	3	nt	nt
O=C(CCS(=O)(=O)c1ccc(F)cc1)Nc1nc(-c2ccccn2)cs1	2	0	-5	-9	69*	2	43*	39*
O=C(CCCN1C(=O)/C(=C/c2ccccc2)SC1=S)Nc1ccccc1O	nt	2	7	-3	95*	9	88*	30
COc1ccccc1NC(=O)C(=O)Nc1ccc2c(c1)N(C(=O)C1CC1)CCC2	nt	-2	1	nt	29	3	nt	nt
COc1ccc(-c2csc(N(CCCN(C)C)C(=O)c3ccc(C(C)(C)C)cc3)n2)cc1	4	26	-2	26	54*	3	39	nt
COc1cc(C(=O)Nc2nc(-c3cccs3)cs2)cc(OC)c1OC	nt	0	11	nt	76*	-4	28	nt
Cc1cccn2c(=O)nc(SCC(=O)NCc3ccc(F)cc3)nc12	nt	0	-10	-12	21	0	nt	nt
COc1ccc2sc(N(CCN(C)C)C(=O)/C=C/c3cccs3)nc2c1	-4	3	15	25	46	1	nt	nt
COc1ccc(NC(=O)c2cc(CN3C(=O)c4ccccc4C3=O)ccc2OC)cn1	-3	-1	4	23	53*	4	9	nt
O=C(Cc1n[nH]c(=O)c2ccccc12)OCC(=O)c1ccc2c(c1)OCCO2	13	2	3	64	55*	-1	68*	94*
COc1ccc2oc(C(=O)NNC(=O)c3ccc(F)cc3)c(C)c2c1	2	-1	43	nt	-38	2	nt	nt
CCC(=O)Nc1ccc(NC(=S)NC(=O)c2oc3ccccc3c2C)cc1	-6	4	-2	-8	72*	2	-17	nt
Cc1ccc(C(=O)NCCc2nnc3ccc(NCc4ccc5c(c4)OCO5)nn23)cc1	nt	-2	-1	3	2	1	nt	nt
CC(Cc1cccs1)NC(=O)Nc1ccc(F)cc1 (stereo not given)	-10	5	6	-19	7	1	nt	nt
Cc1ccc(Cl)cc1-n1ncc2c(NNC(=O)c3ccco3)ncnc21	-5	0	-3	-2	32	-2	nt	nt
SMILES	Beta apoptosis	MPTP inh	SKKanGAS inh	CSC inhib	Mdm2-MdmX inh	GRIN3A LBD mod	Mdm2-MdmX conf	FLuc counter
COc1ccc(-c2ccccc2[C@H]2[C@@H]3C=CC[C@@H](C)[C@@H]3C(=O)N2Cc2ccccc2)cc1	nt	-1	nt	nt	69*	2	22	nt
CN(C)C(=O)CCc1ccc2c3c([nH]c2c1)[C@]1(CCC2CCCC2)[C@@H](C(=O)N2CCOCC2)C[C@H](CC(=O)NCCC2=CCCCC2)C(=O)N1CC3	nt	-1	nt	nt	54*	3	57*	61*
Cn1c(/C=C/c2cccc([N+](=O)[O-])c2)c([N+](=O)[O-])c(=O)n(C)c1=O	-20	-2	0	32	84*	1	52*	43*
Cc1ccc2oc(C(Cl)(Cl)Cl)cc(=O)c2c1	12	-1	1	33	74*	1	53*	60*
COc1ccc2c(c1)OC[C@H]1[C@H]2N2C(=O)c3cc(OC)c(OC)cc3NC(=O)[C@@]2(C)[C@H]1c1ccccc1	12	1	nt	4	58*	-9	35	nt
C#CCn1c(S(=O)(=O)Cc2ccc(F)cc2)nc(-c2ccccc2)c1-c1ccccc1	20	0	7	54	97*	2	91*	52*
COc1ccc2c(c1)c1ncn(CCc3ccccc3)c(=O)c1n2C	-9	-1	-5	74	6	3	nt	nt
Cc1cc(NC(=O)c2cccc(S(=O)(=O)Nc3cccc(C(=O)O)c3)c2)no1	nt	0	1	-12	11	0	nt	nt
COc1cc(NC(=O)c2cc(-c3ccccc3Cl)on2)cc(OC)c1OC	39	0	13	49	65*	-24	54*	52*
COc1ccc2nc(NC(=O)c3cc(C)oc3C)sc2c1	23	-2	10	nt	-65	-2	nt	nt
O=C(Cc1c[nH]c2ccccc12)NCC(=O)Nc1ccc(F)c(F)c1F	3	-2	nt	nt	24	1	nt	nt
CSCCC(=O)NC1CCCN(CCc2ccccc2)C1 (stereo not given)	nt	0	-4	-7	-19	0	nt	nt
CC(=O)c1cccc(NC(=O)c2cc(-c3cccs3)on2)c1	-2	0	-9	-8	-27	1	nt	nt
CCC(C)(C)C1CCC2(CC1)NC(=O)N(CC(=O)N1CCN(S(=O)(=O)c3cc(C)ccc3C)CC1)C2=O (stereo not given)	29	1	6	7	82*	4	37	89*
OCCNCCCCOc1cccc(Br)c1	-3	5	-4	11	-24	2	nt	nt
CC[C@]12c3[nH]c4cc(CCC(=O)N(C)C)ccc4c3CCN1C(=O)[C@@H](CC(=O)NCc1cccc(C(F)(F)F)c1)C[C@@H]2C(=O)N1CCN(C(=O)c2ccco2)CC1	nt	0	nt	nt	18	-1	nt	nt
CCOc1ccccc1CNC(=O)C1CCN(c2nnc(C)c3c(C)n(-c4ccc(C)cc4)nc23)CC1	59	-1	-3	18	100*	-1	76*	5
